High-throughput results from PubChem BioAssay.
Most compounds without a hit are left out; they make up all but 9.9% or so of the library.
SW480 rereplic: A quantitative high throughput screen for small molecules that induce DNA re-replication in SW480 colon adenocarcinoma cells. Potency, µM (series often up to 46.1 µM), without a hit: top-dose re-replication activation, actives largely listed as activators. 340,000 tested, 1.8% active. SW480 DNA re-replication, Hoechst DNA content imaging, 48 h; further: potency means the concentration at half of the fitted maximal effect; % of control where 0% means no effect; nearly all actives have a fitted effect of over 55% in size
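Treated cells incubate 48 hr (37 C, 5% CO2), are stained 40 min with Hoechst, and nuclear fluorescence is enumerated; a rise in nuclei with high DNA signal marks re-replication.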
MCF10A rereplic: A quantitative high throughput screen for small molecules that induce DNA re-replication in MCF 10a normal breast cells. 350,000 tested, 2.9% active. MCF 10A DNA re-replication, Hoechst nuclear intensity, 48 h. Potency, µM (series often up to 46.1 µM), for the others: top-dose activity, positive = re-replication, hits mostly activators; further: potency means the concentration at half of the fitted maximal effect; % of control where 0% means no effect; nearly all actives have a fitted effect of over 50% in size
KB-V1 MDR tox: qHTS assay for MDR1-selective chemotherapeutics: Primary screen using the drug-selected MDR subline cells KB-V1 | KB-V1 MDR cells viability, CellTiter-Glo, 72 h | Potency, µM (top dose mostly 46.1 µM), hits mostly cytotoxic | 400,000 tested, 3.4% active | AID 1347076, 2019; further: potency means the concentration at half of the fitted maximal effect; on the % scale 0 is the no-effect control and ±100 the full control effect; nearly all actives have a fitted effect of over 60% in size
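Compound-treated KB-V1 multidrug-resistant cells, 72 h, 37 degrees C; viability by CellTiter-Glo. Fitted qHTS curves give the values.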
KB-3-1 cytotox: qHTS assay for MDR1-selective chemotherapeutics: Primary screen using the parental adenocarcinoma cell KB-3-1 | KB-3-1 viability, CellTiter-Glo ATP luminescence, 72 h | Potency, µM (doses to about 46.1 µM), usual class: cytotoxic | 400,000 tested, 1.4% active | AID 1347075, 2019; further: potency means the concentration at half of the fitted maximal effect; on the % scale 0 is the no-effect control and ±100 the full control effect; nearly all actives have a fitted effect of over 60% in size
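Using CellTiter-Glo luminescence, growth of non-resistant KB-3-1 adenocarcinoma cells is assessed 72 h after pin-tool compound addition at 37 °C. Normalized responses across the concentration series yield fitted curves.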
IL1B secr inh: qHTS for Inhibitors of Inflammasome Signaling: IL-1-beta AlphaLISA Primary Screen | activity change, % at 57.5 µM | THP-1 LPS/ATP IL-1B secretion, AlphaLISA, 16 h; hits give low values | 360,000 tested, 4.7% active; in the data active means activity change below about -50%; inconclusive means mostly about -30% to -49%; further: on the % scale 0 is the no-effect control and ±100 the full control effect
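THP-1 cells pretreated 1 hr with compounds (up to 57.5 uM final), then stimulated with LPS (250 ng/mL final) plus ATP (1.25 mM final); secreted IL-1B measured by AlphaLISA after 16 hr, decreased signal indicating inhibition.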
Starred values were filed as active, the others as inactive; i = inactive; ? = inconclusive; . = not tested or not shown; ! = not active in a repeat; [ ] = another dose, or the depositor's remark. Unless noted, the call rests on the fitted dose curve; in most records, active means well fitted curve in the direction sought with a large enough effect; inconclusive means small, poorly fitted or top-dose-only effect, or another doubt; inactive means no such curve, though single readings can be large; an effect the other way counts as inactive or inconclusive.

SMILES	SW480 rereplic	MCF10A rereplic	KB-V1 MDR tox	KB-3-1 cytotox	IL1B secr inh
CCOC(=O)Nc1ccc(S(=O)(=O)N2CCC(C)CC2)cc1	-5%	?	21µM*	i	0
CCCCCc1ccc(-c2ccc(=O)[nH]n2)cc1	-1%	16%	5.2µM*	6.5µM*	11
COc1ccc(CNC(=O)COC(=O)c2cccn2C)cc1	16%	-1%	i	i	8
O=C(CN1C(=O)CCc2cc(S(=O)(=O)N3CCOCC3)ccc21)NCc1ccc(F)cc1	.	.	?	i	.
Cc1cccc(COC[C@H](Cc2ccccc2)N2CCN(C(=O)c3ccc(Cl)c(Cl)c3)CCC2=O)c1	.	.	i	?	-65*
NC(=O)COC(=O)/C=C/c1cccc(Br)c1	-53%	2%[9.22 µM]	i	i	-4
O=C(COC(=O)c1ccc[n+]([O-])c1)Nc1ccc(Cl)cc1[N+](=O)[O-]	-4%	3%	i	i	8
O=C(NCc1cccs1)C(=O)NCC1OCCCN1S(=O)(=O)c1cc(F)ccc1F (stereo unspecified)	7%	10%	i	i	17
O=C(Nc1ccc(Cl)cc1)C1Cc2c(-c3ccc(Cl)cc3)ccnc2O1 (stereo unspecified)	.	.	i	i	-11
CCOC(=O)/C(=C\c1ccc(N2CCC(c3ccccc3)=N2)cc1)C(C)=O	1.5µM*	1.5µM*	.	.	?
Cc1c(-c2ccccc2)n(-c2ccc(Cl)cc2)c2nc3c(c(=O)n(C)c(=O)n3C)n12	.	.	i	i	.
Cc1cccc(N2CCN(C(=O)N3CCOCC3)CC2)c1C	16µM*	?	?	21µM*	60
CCc1ccc(C2CC(=O)N(c3cccc(C(F)(F)F)c3)C3=C2C(=O)OC3)cc1 (stereo unspecified)	.	.	i	i	.
COc1ccc(C(=O)c2ccc(OC)c(OC)c2OC)cc1	5.8µM*	3.7µM*	2.3µM*	5.8µM*	-7
O=C(CSc1ccc(F)cc1)NCCc1ccc(Cl)cc1	8%	10%	i	i	-23
CC1(C)CC(NC(=O)c2cccc(S(=O)(=O)N(Cc3ccccc3)c3ccccc3)c2)CC(C)(C)N1	?	8%	i	?	-81*
Cc1cc(-n2c(C)cc(C(=O)COc3cc(F)ccc3[N+](=O)[O-])c2C)no1	13µM*	?	i	i	20
Nc1ncnc(N2CCOCC2)c1N	21µM*	1%	i	i	13
Cc1c(O)ccc(NS(=O)(=O)c2ccccc2)c1C	-1%	-2%	i	i	-8
COC(=O)c1cccc(-n2sc3ccccc3c2=O)c1	40%	?	i	i	-101*
O=C(Nc1cccc([N+](=O)[O-])c1)c1ccc2ccccc2c1O	19%	?	4.1µM*	?	-63*
CC(=O)Nc1ccc(NC(=O)CSc2ccc([N+](=O)[O-])cn2)cc1	-6%	7%	i	i	-2
Cc1sc(=NC(=O)c2ccco2)n(C)c1-c1ccccc1	-9%	4%	i	i	?
CC(=O)Oc1ccc(/C=N/NC(=O)c2ccc(N(C)S(=O)(=O)c3ccccc3)cc2)cc1	-4%	?	?	i	3
O=C(Nc1ccccc1)c1cc([N+](=O)[O-])ccc1Cl	-10%	2%	i	i	8
SMILES	SW480 rereplic	MCF10A rereplic	KB-V1 MDR tox	KB-3-1 cytotox	IL1B secr inh
CCCCc1c(-c2ccccc2OC)ncn1Cc1ccc(-c2ccccc2)cc1	.	.	10µM*	?	?
Cc1ccc(CCNc2ncnc3onc(C)c23)cc1	.	.	i	2.9µM*	.
O=C(NCCO)c1cccc(Nc2nc(-c3ccccc3)c3cc(Cl)ccc3n2)c1	16µM*	?	16µM*	i	?
CNC(=S)NN=C(C)CCCC(C)=NNC(=S)NC	0.41µM*	1%	i	?	-105*
O=C(c1cn(-c2ccccc2)nc1-c1ccc(F)cc1)N1CCCCC1	2%	?	i	i	-9
O=S(=O)(c1ccccc1)N1CCN(c2nnc(-c3ccccc3)c3ccccc23)CC1	4%	-4%	i	i	3
O=C(NCc1cccnc1)c1csc([C@@H]2O[C@H](CO)[C@H](O)[C@H](O)[C@H]2O)n1	.	.	i	i	5
Cc1cc(-c2nc3ccccc3o2)c2ccccc2n1	7%	5%	13µM*	i	-4
CCN(CC)CCNc1ncnc2c1sc1nc(N3CCOCC3)c3c(c12)CC(C)(C)SC3	-16%	-2%	i	i	4
c1ccc(CNc2nc3ccccc3n2CCN2CCOCC2)nc1	?	23µM*	i	i	12
CCOc1ccc2ccc(OCC)c(/C=N/n3cnnc3)c2c1	-5%	8%	i	i	-73*
Cc1ccc(NC(=O)COc2ccccc2C(N)=O)cc1S(=O)(=O)N1CCCCCC1	-15%	10%	?	?	-55*
Cc1cccn2c(=O)c3cc(C(=O)NCc4cccnc4)c(=N)n(CC4CCCO4)c3nc12 (stereo unspecified)	?	2.3µM*	i	i	1
O=C(Cn1cnc2c(nnn2Cc2ccc(F)cc2)c1=O)Nc1cccc(F)c1	-3%	-11%	i	i	-21
Oc1ccc2cc(Br)ccc2c1CN1CCCC1	7%	?	i	i	-58*
CCCNc1nc(C)nc2c1cnn2CCc1ccccc1	-4%	-5%	i	i	-11
COc1ccc(N2CCN(CC(=O)c3ccccc3)CC2)cc1	2%	6%	i	i	6
O=c1cc(Nc2ccc3c(c2)OCCO3)[nH]c(=O)n1C1CCCCC1	12µM*	?	i	?	16
Cc1cc(C)n(-c2ccc(C(=O)Nc3ccc4c(c3)OCO4)cc2)n1	-9%	?	i	i	-54*
CCCCN1CC(=O)N2[C@H](c3ccc(OC)cc3)[C@@H]3C(=O)N(CC)C(=O)[C@@H]3[C@]2(C)C1=O	-19%	-5%	i	i	0
Fc1ccc(NC(=S)NNc2ncc(C(F)(F)F)cc2Cl)c(F)c1	?	7%	15µM*	21µM*	-10
